Bioassay records deposited in PubChem by several laboratories.
This is a sample that favours compounds with a hit; in the whole collection about 2.5% have one here.
CHT allo act: human CHT allosteric activation; CHT-expressing cells, membrane potential dye, choline EC20; active compounds read high; LV-AA mutant CHT in HEK293 cells; hit rate 0.49% among 310,000; B-score at 10 µM; AID 488977;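 active = initial fluorescence not abnormally high and integrated response B-score, plate-corrected, over 3 SD above library mean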
CHT block: inhibitors of human choline transporter CHT; hit rate 0.86% among 310,000; B-score at 10 µM; CHT-expressing cells, membrane potential dye, choline response; active compounds read low;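 active = B-score over 3 SD under the library average, and starting fluorescence ratio not unusually high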;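 also: choline stimulus applied at its EC90 after an EC20 pre-addition; B-score computed on integrated fluorescence ratio after choline addition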
TMEM16A act: activates or potentiates the mouse TMEM16A chloride channel | Q8BHY3 | HEK293 TMEM16A/YFP-H148Q/I152L, iodide quench fluorescence; active compounds read low | B-score at 10 µM | hit rate 0.3% among 340,000;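 active = fluorescence-ratio B-score plate-corrected deviation score at least 3 library SD below zero, with starting fluorescence score within 5 deviations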;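 also: channel opened by trigger with iodide after compound preincubation; score built on the fluorescence ratio of max minus min over baseline; more negative score means more quench and so TMEM16A activation or potentiation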
PKA-R2B activ: activators of human PKA-R2B complex | P22694+P31323 | PKA-R2B holoenzyme dissociation, Cy5-IP20 fluorescence polarization; R2B truncated from residue 108, S112A mutant; 0% DMSO only, 100% 113 µM cGMP | activation, % at 11.4 µM | hit rate 0.079% among 340,000 | AID 504700;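 active = activation above a cutoff set at the mean over all compounds plus 3 SD, cut at about 18% in these data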;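 also: higher means more holoenzyme dissociation and a rise in polarization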
Target sequence (P31323 whole entry, looked up, other chains not shown, the tested form may be a part): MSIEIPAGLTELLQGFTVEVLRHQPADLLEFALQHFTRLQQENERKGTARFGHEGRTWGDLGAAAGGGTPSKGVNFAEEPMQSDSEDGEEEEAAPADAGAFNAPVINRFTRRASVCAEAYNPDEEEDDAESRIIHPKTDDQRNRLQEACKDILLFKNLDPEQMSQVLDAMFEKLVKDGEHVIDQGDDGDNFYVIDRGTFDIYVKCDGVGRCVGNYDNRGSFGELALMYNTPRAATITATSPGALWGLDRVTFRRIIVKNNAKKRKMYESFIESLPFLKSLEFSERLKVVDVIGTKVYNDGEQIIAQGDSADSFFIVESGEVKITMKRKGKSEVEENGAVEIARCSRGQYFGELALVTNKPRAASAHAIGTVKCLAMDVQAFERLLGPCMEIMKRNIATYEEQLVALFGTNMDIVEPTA
TMEM16A inh: blocks the mouse calcium-activated chloride channel TMEM16A. Q8BHY3. AID 588511. hit rate 1.2% among 310,000. normalized B-score (activity score, 25-100; higher = stronger inhibition) at 10 µM. HEK293 TMEM16A/YFP iodide influx fluorescence, ionomycin;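 active = ratio plate-corrected score three or more library SD toward inhibition, starting fluorescence score within five deviations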;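 also: score derived from kinetic fluorescence span divided by baseline fluorescence per well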
PKA-R1A act: activates the PKA-R1A holoenzyme complex. hit rate 0.083% among 340,000. PKA-R1A dissociation, Cy5-IP20 fluorescence polarization; scaled: DMSO 0%, 113 µM cGMP 100%. activation, % at 11.4 µM;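 active = percent activation above the mean of all tested compounds plus 3 SD, cut at about 19% in these data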;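 also: higher means more PKAc released from R1A so a rise in polarization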
CHT inh conf: human CHT inhibition, confirmatory screen | CHT activity remaining % of control (active compounds read low), % at 10 µM | hit rate 70% among 2,400 | CHT-expressing cells, choline membrane potential dye; LV-to-AA substituted CHT, HEK293 cells | shares compounds with CHT block | AID 493221;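 active = choline transporter activity left, mean of duplicates at 10 µM, below buffer-only control mean minus 3 SD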;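 also: depolarization triggered by choline at its EC90 following an EC20 pre-addition; 0% = hemicholinium-3 full block and 100% = buffer-only control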
HEK293 CHT ctr: CHT inhibitor counter-screen hit in parental HEK293 cells; hit rate 4% among 2,400; membrane potential dye, choline response; active = decrease or increase beyond buffer ±3SD; shares compounds with CHT block; AID 493222; membrane potential ratio readout (active if shifted either direction beyond buffer ±3SD; no single direction) at 10 µM;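 also: parental cells lack the transporter so any hit is non-specific; ratio is peak minus trough fluorescence over baseline after EC90 choline challenge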
Active calls of the source: *; i = inactive; . = no result shown.

SMILES | CHT allo act | CHT block | TMEM16A act | PKA-R2B activ | TMEM16A inh | PKA-R1A act | CHT inh conf | HEK293 CHT ctr
Cc1ccc(C)c(NCC(=O)NNC(=S)Nc2ccccc2)c1 | i | -6.2* | i | -15 | i | -3 | 67%* | i
O=C(Nc1ccccc1)c1ccc(S(=O)(=O)N2CCCCC2)cc1 | i | i | i | -11 | i | -6 | . | .
CCNc1nc2c(cnn2C)c(=O)[nH]1 | . | . | i | -6 | . | -14 | . | .
CC1=C/C(=N\OS(=O)(=O)c2ccccc2)C(C)=CC1=O | i | -6* | -6.4* | -16 | 100* | -5 | 50%* | i
CCC1=NN(C(=O)c2ccc(Cl)cc2)C(O)(c2ccccc2)C1 (centres undefined) | i | i | i | -12 | i | -5 | . | .
CCOP(=O)(OCC)C(NC(=O)Nc1c(C)cc(C)cc1C)c1ccccc1 (centres undefined) | i | -6* | i | 0 | i | 8 | i | i
C/C(=N\NC(=O)C1CCCC1)c1ccc(Cl)cc1Cl | i | i | i | 4 | i | 9 | . | .
CC(C)(C)OC(=O)N1CCC(C(=O)Nc2ccc(C(=O)N3CCCCC3)cc2)CC1 | . | . | . | -2 | . | -8 | . | .
Cc1ccc(-c2csc(NC(=O)c3cccc(C)c3)c2C(=O)O)cc1 | i | -7.7* | i | 10 | i | 10 | 43%* | i
O=C(NC1CCCC1)c1sc(=S)n2c1[nH]c(=O)c1ccccc12 | i | -5* | i | -4 | i | 1 | i | i
Cc1ccc(-c2csc3nc(SCC(=O)Nc4ccc(Cl)c(C(=O)O)c4)[nH]c(=O)c23)cc1 | i | -5.6* | i | -9 | i | -12 | 67%* | i
COC(=O)c1cc(COC(=O)c2nc3nccc(C)n3n2)oc1C | i | i | i | -6 | i | 2 | . | .
CCCCc1cc(=O)oc2cc(O)cc(O)c12 | i | -7.9* | i | -12 | i | 14 | 40%* | i
CCOC(=O)Cc1csc(N/C(=N/S(=O)(=O)c2ccc(F)cc2F)c2ccccc2)n1 | i | -6.8* | i | -14 | i | -5 | 63%* | i
Cc1cccc(C(=O)Nc2scc(CC(C)C)c2C(=O)O)c1 | i | i | i | -15 | i | -6 | . | .
CC(C)Oc1ccc(S(=O)(=O)N2CCOCC2)cc1NC(=O)C(C)Oc1ccc(F)cc1 (centres undefined) | i | i | i | 4 | i | -3 | . | .
O=c1c2ccccc2nc2n1C(CSc1ccccc1)CS2 (centres undefined) | i | i | i | -2 | i | 7 | . | .
N#CC1=C(N)Oc2c(oc(CO)cc2=O)C1c1ccccc1[N+](=O)[O-] (centres undefined) | i | i | i | . | i | . | . | .
CCCN(CC(=O)Nc1ccccc1C)C(=O)c1nn(CC)c(=O)c2ccccc12 | . | . | i | 9 | . | 5 | . | .
COc1ccc(C(C(=O)NC2CCCCC2)N(C(=O)c2ccco2)c2ccccc2C(C)=O)cc1OC (centres undefined) | i | -5.1* | i | 10 | i | -9 | 71%* | i
Nc1nc(Cl)nc2c1ncn2C1OCC(O)C(O)C1O (centres undefined) | . | . | i | 8 | . | -4 | . | .
O=S(=O)(NCC1CCCO1)c1ccc(Oc2ccccc2)cc1 (centres undefined) | i | -5.6* | i | 1 | i | 8 | i | i
Cc1oc(S(=O)(=O)N2CCOCC2)cc1C(=O)Nc1ccc(Cl)cc1 | i | i | i | -5 | i | 1 | . | .
COc1cc(C=O)ccc1OC(=O)Nc1ccccc1 | i | i | i | -3 | i | 2 | . | .
C=CCNc1nc(N2CCOCC2)c(C#N)c2c1CN(C)CC2 | i | i | i | 3 | i | -11 | . | .
SMILES | CHT allo act | CHT block | TMEM16A act | PKA-R2B activ | TMEM16A inh | PKA-R1A act | CHT inh conf | HEK293 CHT ctr
CCn1cc(/C=C(\NC(=O)c2ccccc2F)C(=O)N2CCOCC2)c2ccccc21 | i | -5.1* | i | -6 | i | -13 | 46%* | i
CNC(=S)Nc1cccc(S(=O)(=O)NC2=NCCC2)c1 | i | i | i | -4 | i | 11 | . | .
O=C(CSc1nc(-c2ccccc2)cc(C(F)(F)F)n1)N1CCOCC1 | i | -5.8* | i | 0 | i | 7 | i | i
Cc1ccc2cc(C#N)c(N3CCN(C(=O)c4ccccc4)CC3)nc2c1 | i | -5.2* | i | -9 | i | 1 | i | i
COc1ccc(-c2nnc(SCc3nnc(-c4cccs4)o3)n2CC2CCCO2)cc1 (centres undefined) | i | i | i | 2 | i | -8 | . | .
O=C(Nc1ccccc1N1CCOCC1)c1cccc(NS(=O)(=O)c2ccc(F)c(F)c2)c1 | i | -5.5* | i | -1 | i | -6 | i | i
CCS(=O)(=O)C1=NN2C(=N)/C(=C\c3ccc(OS(=O)(=O)c4ccccc4)cc3)C(=O)N=C2S1 | i | -8.7* | i | 1 | i | -9 | 42%* | i
Cc1cc(C)cc(OC(C)C(=O)Nc2ccc(S(=O)(=O)Nc3cc(C)nc(C)n3)cc2)c1 (centres undefined) | i | -6* | i | -5 | i | -2 | 40%* | i
C=C1CCN([C@@H](CC(C)C)C(=O)NCCC(C)C)S(=O)(=O)c2ccccc21 | i | i | i | -6 | i | -7 | . | .
CC1=C(C(=O)N2CCCC(CCC(=O)NCc3ccccc3F)C2)OCCO1 (centres undefined) | i | -6.1* | i | -11 | i | -4 | i | i
CN1C(=O)C(O)(C2COC(C)(C)CC2=O)c2ccccc21 (centres undefined) | i | i | i | -5 | i | -9 | . | .
NCCCn1c(C(=O)c2cc(Cl)c(N)c(Cl)c2)c2ccc(C(F)(F)F)cc2[n+]1[O-] | i | -8.2* | i | 5 | i | -7 | 14%* | i
